# Data: ChEMBL document CHEMBL4513146, “CO-ADD screening of Karazin Kharkiv National University (Ukraine) compounds”
# Measured potencies and affinities stand elsewhere.
# Test system: Cryptococcus neoformans
# Conditions: Concentration 32 ug.mL-1; ASSAY_TEST Inhibition of Fungal Growth; detection method Resazurin; Absorption (OD600-OD570); plate type 384well; NBS; CORNING #3640
row,Structure (SMILES),Inhibition
1,CCCCc1ccc(NC(=O)Cn2c(=O)c3nnc(CCC)n3c3ccccc32)cc1,-20.48%
2,O=c1c2nn(Cc3c(F)cccc3Cl)c(=O)n2ccn1-c1ccccc1,-4.81%
3,CCOC(=O)c1ccccc1NC(=O)Cn1nc2c(Sc3ccccc3)nccn2c1=O,-6.53%
4,CCCCN(C)c1ccc2nnc(CCc3nc(-c4cc(OC)cc(OC)c4)no3)n2n1,-5.17%
5,Cc1ccccc1Nc1cc(C)n2c(=O)n(CCOc3ccc(F)cc3)nc2n1,-5.27%
6,Cc1cc2nn(CC(=O)Nc3ccc(F)cc3Cl)c(=O)n2c(Nc2ccc(F)cc2)n1,-3.99%
7,O=S(=O)(c1ccc2nncn2c1)N(Cc1ccccc1F)c1ccc2c(c1)OCCO2,-6.58%
8,CC(C)(C)Sc1ccc2nn(CC(=O)N3CCN(c4ccc(F)cc4)CC3)c(=O)n2n1,-8.43%
9,COc1ccccc1Cn1c(=O)c2sccc2n2c(=O)n(Cc3c(F)cccc3Cl)nc12,-30.55%
10,CC(C)Cn1c(=O)c2sccc2n2c(=O)n(Cc3ccccc3Cl)nc12,-28.89%
11,COc1cc(OC)c(NC(=O)Cn2nc3c(Sc4cccc(C)c4)nccn3c2=O)cc1Cl,-23.34%
12,O=C(Cn1nc2c(Sc3cccc(F)c3)nccn2c1=O)Nc1ccc(Br)cc1,-3.57%
13,Cc1cc2nn(CC(=O)Nc3ccc(F)cc3Cl)c(=O)n2c(Nc2ccccc2C)n1,-16.44%
14,COc1cccc(Sc2nc3ccccc3n3c(=O)n(CC(=O)Nc4ccccc4)nc23)c1,-26.53%
